Records with an inconclusive call do not appear. Activity calls are given as the source filed them. Calls follow the shape of the dose curve; as a rule, active = well fitted inhibition curve with a large enough effect; inconclusive = small, poorly fitted or top-dose-only effect; inactive = flat fitted curve, though single readings scatter.
What was measured:
CRL-7250 = normal cell line; assay: Cytotoxic Profiling of Annotated Libraries Using Quantitative High-Throughput Screening (AID 1296008); conditions: Five cell lines viability, CellTiter-Glo ATP luminescence, 48-72 h; max response: hits give low values; as to max response: % is scaled to controls: 0 for no effect and ±100 for the full control effect
Method in brief: (§1)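 Compounds were pin-transferred onto cells and incubated 48 or 72 hr at 37 degree Celsius, 95% humidity. CellTiter-Glo was added, plates sat 10 min at room temperature, then ATP-coupled luminescence was imaged as the viability read-out.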

HaCat [1] = assay: as above; conditions: Five cell lines viability, CellTiter-Glo ATP luminescence, 48-72 h; max response: hits give low values
Method in brief: as §1

KB-3-1 = assay: as above; conditions: Five cell lines viability, CellTiter-Glo ATP luminescence, 48-72 h; max response: hits give low values
Method in brief: as §1

NIH3T3 = assay: as above; conditions: Five cell lines viability, CellTiter-Glo ATP luminescence, 48-72 h; max response: hits give low values
Method in brief: as §1

HACAT [2] = assay: qHTS assay to identify novel small-molecules to repurpose for Merkel cell carcinoma treatment (AID 1296009); conditions: MCC and control cell lines, CellTiter-Glo viability, 72 h; at 44.8 µM (top of the series) unless noted
Method in brief: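 Cells exposed to NPC (8-point) and MIPE (11-point) compound dilutions for 72 hr at 37 degree celsius; viability read by CellTiter-Glo luminescence, normalized to no-cell and DMSO in-plate controls.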

Measured: max response
Also: nearly all actives have a fitted effect of over 60% in size.

Fc1ccc2c(CCNCc3cccc(OCC(F)(F)C(F)F)c3)c[nH]c2c1
inactive: CRL-7250 4.88% | HaCat [1] | KB-3-1 7.73% | NIH3T3 | HACAT [2]

O=C(NC[C@H]1CN(c2ccc(N3CCOCC3=O)cc2)C(=O)O1)c1ccc(Cl)s1
inactive: CRL-7250 0.206% | HaCat [1] | KB-3-1 -11.5% | NIH3T3 -0.938% | HACAT [2]

CC1(C)C2CCC(CO[C@@H]3O[C@H](CO[C@@H]4OC[C@](O)(CO)[C@H]4O)[C@@H](O)[C@H](O)[C@H]3O)C1C2 (stereo not given in full)
inactive: CRL-7250 1.81% | HaCat [1] | KB-3-1 | NIH3T3 | HACAT [2] inactive [at 17.4 µM]

O=c1cc(OCc2ccc(F)cc2)ccn1-c1ccc(OCCN2CCCC2)cc1
inactive: CRL-7250 -11.7% | HaCat [1] | KB-3-1 -29.6% | NIH3T3 -16.9% | HACAT [2]

C=C1CC[C@@H](O)[C@]2(C)CC[C@H]3C(=C)C(=O)O[C@@H]3[C@@H]12
inactive: CRL-7250 -3.82% | HaCat [1] | KB-3-1 | NIH3T3 -16.6% | HACAT [2]

CC(C)OC(=O)N1CCC(Oc2ncnc3c2cnn3-c2ccc(S(C)(=O)=O)cc2F)CC1
inactive: CRL-7250 | HaCat [1] | KB-3-1 -25.6% | NIH3T3 -1.21% | HACAT [2]

CN1CC2CN(c3ccc4oc5ccccc5c(=O)c4c3)CC2C1 (stereo not given)
inactive: CRL-7250 -0.983% | HaCat [1] | KB-3-1 -11.6% | NIH3T3 -10.4% | HACAT [2] inactive [at 17.4 µM]

COc1ccncc1C(=O)NC(=O)Nc1ccc(-c2ccccc2)c(C(F)(F)F)c1
inactive: CRL-7250 | HaCat [1] | KB-3-1 -11.2% | NIH3T3 3.25% | HACAT [2]

COc1ccc([C@H](Cc2ccncc2)c2ccccc2)cc1OC1CCCC1
inactive: CRL-7250 -5.35% | HaCat [1] | KB-3-1 -4.42% | NIH3T3 -22.8% | HACAT [2]

CCNC1(C(N)=O)CN(c2nc(C)nc3c(-c4ccc(Cl)cc4)c(-c4ccccc4Cl)nn23)C1
inactive: CRL-7250 -17.8% | HaCat [1] | KB-3-1 -14.3% | NIH3T3 -3.55% | HACAT [2]

O=C(O)c1ccc(S(=O)(=O)N(Cc2ccc(OC(F)(F)F)cc2)c2ncc(C(F)(F)F)cc2Cl)cc1
inactive: CRL-7250 -3.34% | HaCat [1] | KB-3-1 0.52% | NIH3T3 -0.0805% | HACAT [2]

O=C(Nc1ccn(Cc2ccc(O)cc2C(F)(F)F)n1)c1c(F)cccc1F
inactive: CRL-7250 -7.76% | HaCat [1] | KB-3-1 -23.9% | NIH3T3 | HACAT [2]

COc1cccc(N2CCN(C3=Nc4c(F)cccc4[C@H](CC(=O)O)N3c3cc(C(F)(F)F)ccc3OC)CC2)c1
inactive: CRL-7250 3.02% | HaCat [1] | KB-3-1 -13.7% | NIH3T3 3.41% | HACAT [2]

CN1CCC(c2cn(C)c3ccc(OS(=O)(=O)c4c(F)cccc4F)cc23)CC1
inactive: CRL-7250 | HaCat [1] | KB-3-1 -7.12% | NIH3T3 3.31% | HACAT [2]

CC(=O)O[C@@H]1CC[C@@]2(C)C(CC[C@]3(C)C2[C@H](O)C=C2[C@H]4[C@@H](C)[C@H](C)CC[C@]4(C)CC[C@]23C)[C@@]1(C)C(=O)O (stereo not given in full)
inactive: CRL-7250 -13.3% | HaCat [1] | KB-3-1 | NIH3T3 | HACAT [2] inactive [at 17.4 µM]

O=S(=O)(Cc1ccccc1)Nc1ccc(-c2ccc3c(cnn3-c3ccc(F)cc3)c2)c(C(F)(F)F)c1
inactive: CRL-7250 -4.69% | HaCat [1] | KB-3-1 -15.9% | NIH3T3 -4.39% | HACAT [2]

CC(=O)NC[C@H]1CN(c2ccc(N3CCSCC3)c(F)c2)C(=O)O1
inactive: CRL-7250 3.86% | HaCat [1] | KB-3-1 -11.9% | NIH3T3 | HACAT [2]

CCN(Cc1ccccc1)C(=O)Cn1c(=O)n(C)c2cnc(-c3ccccc3)nc21
inactive: CRL-7250 -1.74% | HaCat [1] | KB-3-1 | NIH3T3 | HACAT [2]

CCOc1ccc(CCNC(=O)c2cc3sc(Cl)cc3n2C)cc1OCC
inactive: CRL-7250 -5.08% | HaCat [1] | KB-3-1 -5.99% | NIH3T3 | HACAT [2]

CC(=O)c1c(C)cc2cccc(O)c2c1O[C@@H]1O[C@H](CO)[C@@H](O)[C@H](O)[C@H]1O
inactive: CRL-7250 -1.95% | HaCat [1] | KB-3-1 | NIH3T3 -3.48% | HACAT [2]
